Reference: PubChem BioAssay (EPA / NIEHS)
Active and inactive are the calls of the source. How the source made its calls: active means hit-call score of the fitted dose curve at least 0.9, where 1 is the maximum; inactive means score below 0.9.

test: CEETOX_H295R_DOC: CeeTox H295R High-throughput Steroidogenesis Assay for DOC (AID 2283439); settings: actives raise or lower the signal
Procedure, shortened: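 Steps: seed H295R, adhere overnight; 10 uM forskolin 48 h; replace with chemical medium (0.1% DMSO) 48 h; collect medium, MTBE extraction, HPLC-MS/MS for DOC. Viability then checked by MTT; cytotoxic chemicals diluted until viability ≥70%.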

Structure (SMILES)	outcome	AC50
C=CC(N)=O	inactive	
Cc1ccc(O)c(C)c1	inactive	
CCOCCOC(C)=O	inactive	
Cc1cccc(C)c1N	inactive	
c1cc2ccc3cccc4ccc(c1)c2c34		14.5 µM (active)
CC#Cc1cc(C)nc(Nc2ccccc2)n1	inactive	
CCC(=O)O[C@H]1CC[C@H]2[C@@H]3CCC4=CC(=O)CC[C@]4(C)[C@H]3CC[C@]12C		1.77 µM (active)
ClC1=C(Cl)[C@]2(Cl)[C@@H]3[C@H]4C[C@H]([C@@H]5O[C@H]45)[C@@H]3[C@@]1(Cl)C2(Cl)Cl		14.6 µM (active)
O=C(NC(=O)c1c(F)cccc1F)Nc1cc(Cl)c(OC(F)(F)C(F)F)c(Cl)c1	inactive	
Nc1ccc(-c2ccc(N)cc2)cc1		17.7 µM (active)
Cc1cc(O)ccc1Cl	inactive	
Oc1ccc(Cl)cc1Cl	inactive	
NS(=O)(=O)C(F)(F)C(F)(F)C(F)(F)C(F)(F)C(F)(F)C(F)(F)C(F)(F)C(F)(F)F	inactive	
CCSC(=O)N(CC)C1CCCCC1	inactive	
Clc1ccc(C(c2ccccc2Cl)C(Cl)(Cl)Cl)cc1 (stereo not drawn)	inactive	
C[C@]12CCC(=O)C=C1CC[C@@H]1[C@@H]2CC[C@@]2(C)[C@H]1CC[C@]2(C)O	inactive	
CC1=C2C[C@H]3[C@@H](CC=C4C[C@@H](O)CC[C@@]43C)[C@@H]2CC[C@]12O[C@@H]1C[C@H](C)CN[C@H]1[C@H]2C	inactive	

test: CEETOX_H295R_ESTRADIOL: CeeTox H295R High-throughput Steroidogenesis Assay for Estradiol (AID 2283440); settings: actives raise or lower the signal;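 further: estradiol secreted into medium quantified by LC-MS/MS after dansyl derivatisation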
Procedure, shortened: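 H295R adrenocortical cells were prestimulated with 10 uM forskolin for 48 h, then exposed to test chemical in 0.1% DMSO for 48 h. Medium estradiol was extracted with MTBE, dansyl-derivatized and quantified by HPLC-MS/MS; bidirectional fit versus DMSO.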

Structure (SMILES)	outcome	AC50
Cc1ccc(O)c(C)c1	inactive	
Cc1cc2c3c(c1)C(c1ccccc1)=N[C@@H](NC(=O)c1ccncc1)C(=O)N3CC2	inactive	
Cc1cccc(C)c1N	inactive	
CC#Cc1cc(C)nc(Nc2ccccc2)n1	inactive	
CCC(=O)O[C@H]1CC[C@H]2[C@@H]3CCC4=CC(=O)CC[C@]4(C)[C@H]3CC[C@]12C		0.643 µM (active)
O=C(NC(=O)c1c(F)cccc1F)Nc1cc(Cl)c(OC(F)(F)C(F)F)c(Cl)c1	inactive	
Nc1ccc(-c2ccc(N)cc2)cc1	inactive	
Cc1cc(O)ccc1Cl	inactive	
Oc1ccc(Cl)cc1Cl		17 µM (active)
C[C@]12CCC(=O)C=C1CC[C@@H]1[C@@H]2CC[C@]2(C)C(=O)CC[C@@H]12	inactive	
NS(=O)(=O)C(F)(F)C(F)(F)C(F)(F)C(F)(F)C(F)(F)C(F)(F)C(F)(F)C(F)(F)F	inactive	
N#Cc1ccc(N(CC(N)=O)CC(F)(F)F)cc1C(F)(F)F	inactive	
Clc1ccc(C(c2ccccc2Cl)C(Cl)(Cl)Cl)cc1 (stereo not drawn)	inactive	

test: CEETOX_H295R_ESTRONE: CeeTox H295R High-throughput Steroidogenesis Assay for Estrone (AID 2283441); settings: actives raise or lower the signal;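 on AC50: human adrenal H295R cells prestimulated with forskolin for two days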
Procedure, shortened: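 Estrone secreted into medium quantified by LC-MS/MS after dansyl chloride derivatization, following 48 h chemical exposure (0.1% DMSO final) of forskolin-prestimulated (10 uM, 48 h) H295R cells; gain or loss fitted against DMSO; MTT viability in same wells.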

Structure (SMILES)	outcome	AC50
Cc1ccc(O)c(C)c1	inactive	
Cc1cc2c3c(c1)C(c1ccccc1)=N[C@@H](NC(=O)c1ccncc1)C(=O)N3CC2	inactive	
Cc1cccc(C)c1N	inactive	
CC#Cc1cc(C)nc(Nc2ccccc2)n1	inactive	
CCC(=O)O[C@H]1CC[C@H]2[C@@H]3CCC4=CC(=O)CC[C@]4(C)[C@H]3CC[C@]12C		1.31 µM (active)
O=C(NC(=O)c1c(F)cccc1F)Nc1cc(Cl)c(OC(F)(F)C(F)F)c(Cl)c1	inactive	
Nc1ccc(-c2ccc(N)cc2)cc1	inactive	
Cc1cc(O)ccc1Cl	inactive	
Oc1ccc(Cl)cc1Cl		24.4 µM (active)
C[C@]12CCC(=O)C=C1CC[C@@H]1[C@@H]2CC[C@]2(C)C(=O)CC[C@@H]12	inactive	
NS(=O)(=O)C(F)(F)C(F)(F)C(F)(F)C(F)(F)C(F)(F)C(F)(F)C(F)(F)C(F)(F)F	inactive	
N#Cc1ccc(N(CC(N)=O)CC(F)(F)F)cc1C(F)(F)F	inactive	
Clc1ccc(C(c2ccccc2Cl)C(Cl)(Cl)Cl)cc1 (stereo not drawn)	inactive	
